Data from PubChem BioAssay.
Results filed as inconclusive are left out. Calls of active or inactive are those of the source.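 The calls were made as follows, unless noted: active = viability increase at or above a cutoff of the median across tested compounds plus 3 SD (cut at about 8.5% in these data, passing the limit was not always enough); inconclusive = some gains above the cutoff, reason not given; inactive = the rest.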

How the values were obtained:
[1] = Her2 expression decrease, cell viability multiplex – SKBR3 breast tumor cells, AlphaScreen, ATP viability, primary screen (AID 461;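 active = Her2 level under about 52% in both replicate screens, with viability over 70% of control, limit read from the data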;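 as to Her2 level: lower value means less Her2 protein in the cells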;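 as to viability: percent of carrier control wells set as 100% viability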); details: SKBR3 Her2 protein level, 18-24 h, measured here: SKBR3 viability, ATP luminescence, at 10 µM
[2] = molecular target: Receptor tyrosine-protein kinase erbB-2 (Homo sapiens) (UniProt P04626); assay: as above; details: 18-24 h, at 10 µM, stronger effect = lower value
[3] = reduced viability of SK-BR-3 breast cancer cells – cell-based, 24 h, human, pilot screen (AID 572;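 active = viability at or below 10% of carrier control in both of two separate runs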;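 also: compound exposure lasted between 18 and 24 h rather than exactly 24 h; 100% = carrier-treated control wells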); details: SK-BR-3 viability, CellTiter-Glo luminescence, at 10 µM, stronger effect = lower value
[4] = HUVEC growth inhibition – cell-based, human, primary screen (AID 575;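 active = viability at or below 30% in both replicate assays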;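 also: 100% = median of untreated cell wells with 0.1% DMSO on each plate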); details: HUVEC proliferation, CellTiter-Glo luminescence, 72 h; at 10 µM; stronger effect = lower value
[5] = H69AR cell proliferation blockers – human, duplicate replicates, primary screen (AID 580;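 active = viability at or under a set limit in both replicates, limit being median viability minus 3 SD, cut at about 48% in these data, passing the limit was not always enough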;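 also: 100% = mean luminescence of untreated wells and 0% = no signal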); details: H69AR lung tumor cells viability, ATP luminescence, 72 h; at 10 µM; stronger effect = lower value
[6] = MRP1 drug-resistance reversers in H69AR cells – cell-based, doxorubicin co-treatment, pilot screen (AID 601;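 active = viability loss from added drug above about 55%, and viability with drug at most 40%, in both replicates, limit read from the data, passing the limit was not always enough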); details: CellTiter-Glo, 72 h, at 10 µM; for differential viability (reversal): stronger effect = higher value
[7] = yeast transport mutant growth inhibition pilot in 384-well plates, post-Golgi transport modulator project (AID 636; in the data active = inhibition above about 31%); details: absorbance 615 nm, about 18 h, stronger effect = higher value
[8] = growth suppression of yeast trafficking mutant, preliminary HTS, modulators of trafficking downstream of Golgi apparatus project, 1536-format plate, OD 615 nm (AID 637; in the data active = inhibition above about 30%); details: yeast transport mutant growth, absorbance 615 nm, 18 h; stronger effect = higher value
[9] = S. cerevisiae growth inhibition in permissive medium (OD615), pilot counter-assay for S. cerevisiae lifespan shortening project, permissive growth control (AID 705;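 active = growth inhibition above 25% in both replicates, a cutoff set 3 SD above the mean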); details: OD615, 24 h, at 10 µM, stronger effect = higher value
[10] = S. cerevisiae growth inhibition in restrictive medium, OD615, pilot screen, restrictive growth control, yeast lifespan reduction project (AID 706;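 active = growth inhibition above a set limit, 3 SD over mean compound inhibition, in both replicates, cut at about 43% in these data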;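 also: modified DeaD lifespan yeast strain shifted to restrictive glucose medium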); details: OD615, 48 h, at 10 µM, stronger effect = higher value
[11] = doxorubicin toxicity protection in MRP-1 cells – H69AR cells, CellTiter-Glo, duplicate, MRP-1 activator project, pilot screen (AID 807); details: H69AR viability with doxorubicin, CellTiter-Glo luminescence; at 10 µM; stronger effect = higher value;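 also: compound pretreatment 18-22 h then 72 h combined with doxorubicin; 0% = doxorubicin alone and 100% = vehicle without doxorubicin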
[12] = viability of HCT116 without oncogenic beta-catenin – human colon tumor cells, pilot screen (AID 823;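 active = cell viability at or below a set limit in both duplicate runs, the limit being the all-compound median minus 4 SD, cut at about 23% in these data, passing the limit was not always enough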;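 also: 0% = wells killed by 20 µM Hyamine and 100% = untreated DMSO cell wells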); details: HCT116 beta-catenin knockout viability, CellTiter-Glo, 60 h; at 10 µM; stronger effect = lower value
[13] = viability of PTEN-null HCT116 cells – cell-based, HCT116 clonal line, CellTiter-Glo, pilot screen (AID 824;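 active = viability at or below 27.92% in each of two runs, the all-compound median minus 4 SD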;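 also: 0% = 20 µM Hyamine control and 100% = vehicle cell control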); details: HCT116 PTEN-deleted viability, 60 h, at 10 µM, stronger effect = lower value
[14] = RAM pathway blockade in budding yeast – dse1pr::URA3 reporter, 5-FOA selection, pilot screen (AID 869;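 active = inhibition over a set limit, the all-compound mean plus 3 SD, in both replicate runs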;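 also: 0% = DMSO wells with no growth and 100% = 10 µM 1-NA-PP1 with full growth; RAM network block rescues cells from 5-FOA so hits raise OD615 growth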); details: S. cerevisiae dse1pr::URA3 5-FOA growth, OD615, 2 d; at 10 µM; stronger effect = higher value; strain carries analog-sensitive mutant Cbk1 kinase
[15] = RAM signaling pathway blockade in yeast – S. cerevisiae, Pdr1DBD-CYC8 efflux-inhibited sensitized strain, primary screen (AID 1298;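 active = RAM network inhibition above 8.4% in each of two replicates, 3 SD over the compound average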;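 also: 0% = DMSO untreated cells without growth and 100% = 10 µM 1-NA-PP1 full growth; higher means more yeast growth rescued from 5-FOA killing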); details: S. cerevisiae cbk1-as DSE1-URA3 strain, 5-FOA growth OD615, 2 d; at 50 µM; stronger effect = higher value
[16] = H69AR cells + 2 uM doxorubicin, measured here: viability with 2 uM doxorubicin, stronger effect = lower value
[17] = H69AR cells, compound alone cytotoxicity

Sequence of Receptor tyrosine-protein kinase erbB-2 (Homo sapiens) (P04626 whole entry, looked up): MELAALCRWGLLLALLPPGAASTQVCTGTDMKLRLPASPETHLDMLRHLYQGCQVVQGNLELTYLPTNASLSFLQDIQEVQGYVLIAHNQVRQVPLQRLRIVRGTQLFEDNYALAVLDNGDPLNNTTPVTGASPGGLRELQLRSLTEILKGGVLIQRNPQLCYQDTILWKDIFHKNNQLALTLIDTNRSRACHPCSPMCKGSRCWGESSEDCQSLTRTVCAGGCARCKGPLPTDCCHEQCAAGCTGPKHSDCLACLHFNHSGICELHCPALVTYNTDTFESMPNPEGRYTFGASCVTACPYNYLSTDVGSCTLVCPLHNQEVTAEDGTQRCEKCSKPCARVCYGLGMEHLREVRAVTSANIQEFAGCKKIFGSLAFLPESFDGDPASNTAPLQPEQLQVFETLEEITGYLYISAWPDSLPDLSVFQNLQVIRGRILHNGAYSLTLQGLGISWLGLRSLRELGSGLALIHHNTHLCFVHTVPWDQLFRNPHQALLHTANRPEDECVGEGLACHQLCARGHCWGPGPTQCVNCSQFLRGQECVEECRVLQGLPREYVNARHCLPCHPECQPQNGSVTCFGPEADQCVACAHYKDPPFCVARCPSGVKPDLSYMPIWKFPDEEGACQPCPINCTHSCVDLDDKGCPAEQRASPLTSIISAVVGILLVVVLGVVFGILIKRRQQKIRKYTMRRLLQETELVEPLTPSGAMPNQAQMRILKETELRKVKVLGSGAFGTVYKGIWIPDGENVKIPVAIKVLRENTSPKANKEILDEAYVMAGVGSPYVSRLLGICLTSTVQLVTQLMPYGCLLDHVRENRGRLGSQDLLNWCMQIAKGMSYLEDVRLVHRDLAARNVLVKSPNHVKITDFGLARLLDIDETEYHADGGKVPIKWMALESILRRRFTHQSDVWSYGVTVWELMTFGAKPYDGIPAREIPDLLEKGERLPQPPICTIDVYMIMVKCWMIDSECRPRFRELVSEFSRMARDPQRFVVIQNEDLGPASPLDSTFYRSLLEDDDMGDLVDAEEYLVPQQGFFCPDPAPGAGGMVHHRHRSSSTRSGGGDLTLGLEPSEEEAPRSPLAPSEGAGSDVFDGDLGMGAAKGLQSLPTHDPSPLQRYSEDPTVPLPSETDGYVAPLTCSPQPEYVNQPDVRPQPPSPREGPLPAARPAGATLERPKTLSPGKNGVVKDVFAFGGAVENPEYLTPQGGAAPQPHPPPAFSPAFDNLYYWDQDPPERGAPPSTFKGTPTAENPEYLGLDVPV

SMILES | viability [1] [%] | Her2 level [2] | viability [3] | viability [4] | viability [5] | differential viability (reversal) ([6]; H69AR cells + 2 uM doxorubicin) | viability [6, 16] [%] | viability [6, 17] [%] | inhibition [7] | inhibition [8] | growth inhibition [9] | growth inhibition [10] | viability increase [11] | viability [12] | viability [13] | inhibition [14] | RAM network inhibition [15]
Cc1onc(-c2ccccc2Cl)c1C(=O)Nc1cnn(Cc2ccccc2)c1 | 88.5 | 98% (inactive) | 88.5% (inactive) | 73.6% (inactive) | 81.5% (inactive) | -5.4% (inactive) | 86.9 | 81.5 | -5.73% (inactive) | 0.33% (inactive) | -12.3% (inactive) | -9.34% (inactive) | 1.54% (inactive) | 83.2% (inactive) | 73% (inactive) | 1.07% (inactive) | 2.37% (inactive)
O=C(c1ccc(Br)o1)N(Cc1ccccc1)c1ccccn1 | 93.5 | 102% (inactive) | 93.5% (inactive) | 99.6% (inactive) | 92.9% (inactive) | 2.17% (inactive) | 90.7 | 92.9 | 1.49% (inactive) | -0.98% (inactive) | -3.17% (inactive) | -6.46% (inactive) | -6.28% (inactive) | 94.9% (inactive) | 84% (inactive) | 1.94% (inactive) | 12% (inactive)
CC1Cc2nc(SCC(=O)Nc3ccc4c(c3)OCO4)n(-c3ccc(F)cc3)c(=O)c2S1 (stereo not drawn) | 90.5 | 98% (inactive) | 90.5% (inactive) | 79.2% (inactive) | 89.2% (inactive) | 2.12% (inactive) | 87.1 | 89.2 | -5.87% (inactive) | 9.33% (inactive) | -7.17% (inactive) | 5.03% (inactive) | -2.53% (inactive) | 93.6% (inactive) | 86.7% (inactive) | 2% (inactive) | 6.73% (inactive)
COc1cccc(C(=O)Nc2cc(C)c3c(=O)oc4ccccc4c3n2)c1 | 80.5 | 62.5% (inactive) | 80.5% (inactive) | 57.6% (inactive) | 81.9% (inactive) | -19.4% (inactive) | 101 | 81.9 | -6.53% (inactive) | -4.67% (inactive) | -1.54% (inactive) | -1.12% (inactive) | 3.07% (inactive) | 85.2% (inactive) | 81.7% (inactive) | 2.74% (inactive) | 4.69% (inactive)
NC(=O)c1cccc2c1C(=O)N(C1CCCCC1)C2 | 109 | 99.5% (inactive) | 109% (inactive) | 76% (inactive) | 88.9% (inactive) | -2.49% (inactive) | 91.4 | 88.9 | -0.77% (inactive) | -1.33% (inactive) | -7.48% (inactive) | -4.63% (inactive) | -0.58% (inactive) | 101% (inactive) | 95.3% (inactive) | 0.59% (inactive) | 3.36% (inactive)
Cc1cc(C)n2nc(S(=O)(=O)N(C)c3ccccc3)nc2n1 | 103 | 102% (inactive) | 103% (inactive) | 88.2% (inactive) | 94.5% (inactive) | 0.67% (inactive) | 93.9 | 94.5 | -5.6% (inactive) | 4.17% (inactive) | -16.1% (inactive) | -13.7% (inactive) | -1.5% (inactive) | 104% (inactive) | 98.1% (inactive) | 3.53% (inactive) | 1.62% (inactive)
COc1ccc(-n2c(Cc3cccn3C)nnc2SCC(=O)Nc2ccc(Cl)cc2)cc1 | 99 | 58% (inactive) | 99% (inactive) | 46.6% (inactive) | 70.7% (inactive) | -8.34% (inactive) | 79 | 70.7 | -0.38% (inactive) | 2% (inactive) | 4.53% (inactive) | 8.94% (inactive) | -6.37% (inactive) | 47.6% (inactive) | 51.3% (inactive) | -0.125% (inactive) | 5.81% (inactive)
CCCCC(NS(=O)(=O)c1ccc(OC)cc1)C(=O)O (stereo not drawn) | 110 | 108% (inactive) | 110% (inactive) | 101% (inactive) | 98.4% (inactive) | 4.5% (inactive) | 93.9 | 98.4 | -0.39% (inactive) | -4.17% (inactive) | -19.3% (inactive) | -7.24% (inactive) | 0.29% (inactive) | 99.1% (inactive) | 97.1% (inactive) | 1.7% (inactive) | 3.29% (inactive)
O=C(CC1Oc2ccccc2NC1=O)NCCCN1CCOCC1 (stereo not drawn) | 106 | 100% (inactive) | 106% (inactive) | 85.5% (inactive) | 93.5% (inactive) | -3.48% (inactive) | 96.9 | 93.5 | -5.07% (inactive) | 2.67% (inactive) | 2.08% (inactive) | -1.36% (inactive) | -2.31% (inactive) | 108% (inactive) | 96.8% (inactive) | 1.94% (inactive) | 0.57% (inactive)
